Compound activity: PubChem, several laboratories
Compounds with a hit are over-represented: about 2.2% of the library has one in this group of screens.
HGIII-sPLA2 inh: Inhibits HGIII-sPLA2 liposome hydrolysis, primary screen; QFRET BODIPY PC-A2 liposome hydrolysis, fluorescence; actives 0.56% (n = 370,000); Q9NZ20; inhibition, % at 12.2 µM;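 active = inhibition above mean plus 3 SD of compounds lying within the high and low control bounds, cut at about 19% in these data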
Target sequence (Q9NZ20 whole entry, looked up): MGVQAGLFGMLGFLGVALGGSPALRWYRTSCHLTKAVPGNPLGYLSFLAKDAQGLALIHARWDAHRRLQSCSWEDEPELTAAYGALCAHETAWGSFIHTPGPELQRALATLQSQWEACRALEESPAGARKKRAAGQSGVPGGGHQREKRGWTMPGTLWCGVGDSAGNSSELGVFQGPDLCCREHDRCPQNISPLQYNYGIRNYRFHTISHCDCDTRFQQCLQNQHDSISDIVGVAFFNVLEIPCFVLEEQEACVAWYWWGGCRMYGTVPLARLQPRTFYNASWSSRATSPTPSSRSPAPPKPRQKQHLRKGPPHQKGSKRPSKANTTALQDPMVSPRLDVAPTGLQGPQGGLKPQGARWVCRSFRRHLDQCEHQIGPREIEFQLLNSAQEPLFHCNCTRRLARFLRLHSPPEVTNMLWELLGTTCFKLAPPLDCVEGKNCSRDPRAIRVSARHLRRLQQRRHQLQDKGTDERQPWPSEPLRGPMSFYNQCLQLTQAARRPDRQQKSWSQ
Efflux pump inh: inhibitors of Candida antifungal efflux pumps expressed in yeast; S. cerevisiae Candida pump triplex, Nile Red efflux; inhibition, % at 10 µM; actives 0.44% (n = 330,000);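 active = plate passing quality check with inhibition over a set limit, or well fluorescence over plate mean plus 4 SD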;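 note: Nile Red retained in pooled yeast measured as flow cytometry median fluorescence; higher means more Nile Red kept so more efflux inhibition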
SKN-1 block: blocks SKN-1 activity in C. elegans. C. elegans VP596 Pgst-4::GFP/RFP ratio, acrylamide-induced, 24 h. inhibition, % at 21.8 µM. actives 0.49% (n = 360,000). AID 624304;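 active = interference check ratio from 0.5 to 1.5 plus GFP to RFP signal ratio inhibition reaching or exceeding a fixed threshold, cut at about 30% in these data, passing the limit was not always enough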
Mot1-301 SUMO: blocks SUMOylation pathway, rescuing yeast Mot1-301 growth. S. cerevisiae Mot1-301 growth rescue, ATP luminescence, 38.5C; percent above DMSO median, 100 means doubled. growth rescue, % at 18.8 µM. actives 1% (n = 320,000);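 active = every valid replicate shows activation above 250% relative to neutral control wells; inactive = the rest, any valid replicate at or below 250%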
Numbers stand for hits; - = inactive; . = no result shown.

SMILES	HGIII-sPLA2 inh	Efflux pump inh	SKN-1 block	Mot1-301 SUMO
O=C(NC1CCCCN(Cc2cccc(Cl)c2)C1=O)c1c(F)cccc1F (centres undefined)	-	.	.	.
CNC(=O)[C@@]1(C)C=C[C@@H](Cc2ccccc2)N1C(=O)OC	-	-	-	271
CCOc1ccc(-c2nn(-c3ccccc3)cc2/C=C(\C#N)S(=O)(=O)c2ccccc2)cc1C	-	-	41	-
Cc1ccccc1-n1nc2c(c1NC(=O)C1CCCC1)CS(=O)(=O)C2	-	-	-	-
CCOC(=O)COc1cc(N)c(Cl)cc1Cl	-	-	-	-
COc1ccc(OC)c(NC(=O)c2ccc(CN3CCOCC3)cc2)c1	-	-	-	-
Cc1cccnc1NC(=O)CSc1nnc(CNC(=O)c2cccc([N+](=O)[O-])c2)n1C	-	-	-	-
CCc1ccc(S(=O)(=O)Nc2nnc(N)s2)cc1	-	-	-	-
N#C/C(=C\c1ccc(F)cc1)c1nc(-c2ccco2)cs1	-	-	60	-
COCCNCCCOc1ccc(Br)cc1Cl	-	-	-	-
CCCn1c(N)c(C(c2ccc(OC)cc2)N2CCN(c3ccccc3)CC2)c(=O)[nH]c1=O (centres undefined)	-	-	38	-
CCOc1ccc(C(=O)N2CCCC(c3nc(-c4cccs4)no3)C2)cc1 (centres undefined)	-	-	-	-
CCCCNC(=S)NNC(=O)C1=NN(c2cc(C)ccc2C)C(=O)CC1	-	-	-	-
Cn1nccc1C(=O)N1CCC(Cc2ccccc2)CC1	-	-	38	-
CCCCNC(=O)NS(=O)(=O)c1ccc(NC(=O)CSc2ncnc3scc(-c4ccc(C)cc4)c23)cc1	-	.	.	.
COc1cc(C2C(C#N)=C(C)NC3=C2C(=O)CC(C)(C)C3)cc(OC)c1O (centres undefined)	-	-	-	348.1
c1ccc(-c2noc(-c3cccc4ccccc34)n2)cc1	-	-	37.0	-
COc1ccc(-c2cc(C(=O)Nc3c(C)n(C)n(-c4ccccc4)c3=O)c3ccccc3n2)c(OC)c1	-	-	36	-
CCN(CC)c1ccc(NC(=O)CSc2nc3ccccc3c(=O)n2-c2cc(S(=O)(=O)N(C)C)ccc2C)cc1	-	-	-	-
CN(C)CCNc1nc(S(=O)(=O)c2ccccc2)c(Cl)s1	-	-	-	355
COc1ccc(-c2cc(C(=O)Nc3c(C)nn(Cc4ccccc4)c3C)no2)cc1	-	-	36.2	-
CCc1cc(=O)[nH]c(-n2[nH]c(-c3ccccc3)cc2=O)n1	-	-	-	-
N/C(=N\OC(=O)c1ccc(Cl)cc1)c1nonc1N	-	-	-	294
C(=Cc1c[nH]c2ccccc12)c1nccc2ccccc12	-	.	48	.
COCCN(C(=O)CNC(=O)c1ccco1)C(C(=O)NC1CCCC1)c1cccc(OC)c1 (centres undefined)	-	-	-	-
SMILES	HGIII-sPLA2 inh	Efflux pump inh	SKN-1 block	Mot1-301 SUMO
COc1ccc(C2Nc3ccc4ccccc4c3-c3c2c(=O)oc2ccccc32)cc1 (centres undefined)	-	1.7	-	-
CC(C)(C)NC(=O)NC(=O)CSc1ncccn1	-	-	-	-
COC(=O)[C@]12C[C@H](CC(=O)NCc3cccs3)C(=O)N(Cc3ccc(Cl)cc3Cl)C1=C[C@H](C1CCCC1)O[C@@H]2C	-	.	.	.
COCCCNCCCCOc1ccc(Br)cc1Cl	-	-	-	280
CC(CNS(=O)(=O)c1ccccc1)Sc1ncccn1 (centres undefined)	-	-	-	346
CC(=O)C1CCC2C3CC(C)=C4CC(O)CCC4(C)C3CCC12C (centres undefined)	-	.	-	.
CCOC(=O)C(CSCC(=O)c1ccc(Cl)cc1Cl)NC(=O)OC(C)(C)C (centres undefined)	-	-	36	-
CCOC(=O)C(C)C1(O)c2ccccc2-c2ncccc21 (centres undefined)	-	-	37	.
CCCS(=O)(=O)NC(=O)C1(C)CCCN(C(=O)c2ccccc2C(F)(F)F)C1 (centres undefined)	-	.	-	.
CC1(C(=O)Nc2cccc3c2CCCC3)CCN1C(=O)c1cccc(F)c1 (centres undefined)	-	.	-	.
CSc1nc(N)n2nccc2n1	-	.	-	.
Cc1ccc2nc(SCC(=O)NCc3ccc4c(c3)OCO4)nc(=O)n2c1	-	-	-	-
CCc1nc2c(OCc3cc(Cl)cc(Cl)c3)cccn2c1N(C=O)Cc1ccc(OC)cc1	-	.	-	.
CC(C)c1ccc(NC(=O)NCc2cccnc2)cc1	-	-	38.9	-
COc1ccc(NC(=O)c2ccc(COc3ccccc3Br)o2)cc1OC	-	-	-	-
CC1(C(=O)NS(=O)(=O)Cc2cccc(Cl)c2)CCN1C(=O)CCc1cccs1 (centres undefined)	-	.	-	.
COc1ccc(-c2cc(C(F)F)n3ncc(C(=O)N4CCN(C(=O)c5ccco5)CC4)c3n2)cc1	-	0.8	-	-
O=C(O)CC/C(=N\Nc1ccc([N+](=O)[O-])cc1)c1ccccc1	-	-	-	367
CCn1c(CSc2n[nH]c(N)n2)nc2cc(C(=O)O)ccc21	-	-	37	-
CCOC(=O)c1c(C)oc2c1c(C=NCCC(=O)O)c(O)c1ccccc12	-	-	37	-
O=C(CN1CCOCC1)N1c2ccccc2Sc2ccc(Cl)cc21	-	.	-	.
O=C1Nc2ccc(Br)cc2C12NNc1ccccc1O2 (centres undefined)	-	-	-	308.7
O=C1/C(=C/c2ccco2)CCc2ccccc21	-	-	65	-
CC1(C(=O)NCC(F)(F)F)CCN1C(=O)Cc1ccc(-c2ccccc2)cc1 (centres undefined)	-	.	-	.
COc1ccc(S(=O)(=O)N2CCOC2CNC(=O)C(=O)NCc2cccnc2)cc1OC (centres undefined)	-	-	-	-
SMILES	HGIII-sPLA2 inh	Efflux pump inh	SKN-1 block	Mot1-301 SUMO
C[C@]12c3[nH]c4ccc(Cl)cc4c3CCN1C(=O)[C@@H](CC(=O)NCCN1CCOCC1)C[C@@H]2C(=O)N1CCCCC1	-	-	-	.
Cc1ccc(CSc2nc3ccccc3cc2C=O)cc1	-	-	41.7	-
COc1ccccc1C(=O)NCC(=O)OCC(=O)c1cccc2ccccc12	-	-	-	321
CC(C)C[C@H](NC(=O)c1[nH]cnc1C(=O)Nc1ccc(CNC(=O)OC(C)(C)C)cc1)C(=O)OCc1ccccc1	-	-	-	325
COC(=O)CCC(=O)Nc1nc(-c2ccccc2)cs1	-	-	-	334
Fc1ccccc1-c1nc(-c2ccncc2)no1	-	-	46.0	-
CC(C)c1ccc(C(=O)Nc2ccc(CN3CCOCC3)cc2)cc1	-	-	70.1	-
C[C@@H]1ON(C)[C@H]2C[C@H]3c4cc(N5CCCCC5)ccc4CCN3C[C@@H]12	-	.	.	.
CCOc1ccc(-c2c(C(=O)N/N=C/c3ccc(Cl)cc3)nnn2-c2nonc2N)cc1	-	-	-	-
